Reference: ChEMBL document CHEMBL1201862, “PubChem BioAssay data set” (2004)
The campaign covered roughly 400,000 compounds. About 2,100 (0.53%) were called active. Another 14% or so got no clear call; they are omitted. The rule behind the calls is not given here. What follows is part of a selection rich in actives, with near analogues and random picks from the rest.

biological target: Ataxin-2 (Homo sapiens) (UniProt Q99700); assay: qHTS for Inhibitors of ATXN expression.; assay type: functional
Sequence (Q99700 whole entry): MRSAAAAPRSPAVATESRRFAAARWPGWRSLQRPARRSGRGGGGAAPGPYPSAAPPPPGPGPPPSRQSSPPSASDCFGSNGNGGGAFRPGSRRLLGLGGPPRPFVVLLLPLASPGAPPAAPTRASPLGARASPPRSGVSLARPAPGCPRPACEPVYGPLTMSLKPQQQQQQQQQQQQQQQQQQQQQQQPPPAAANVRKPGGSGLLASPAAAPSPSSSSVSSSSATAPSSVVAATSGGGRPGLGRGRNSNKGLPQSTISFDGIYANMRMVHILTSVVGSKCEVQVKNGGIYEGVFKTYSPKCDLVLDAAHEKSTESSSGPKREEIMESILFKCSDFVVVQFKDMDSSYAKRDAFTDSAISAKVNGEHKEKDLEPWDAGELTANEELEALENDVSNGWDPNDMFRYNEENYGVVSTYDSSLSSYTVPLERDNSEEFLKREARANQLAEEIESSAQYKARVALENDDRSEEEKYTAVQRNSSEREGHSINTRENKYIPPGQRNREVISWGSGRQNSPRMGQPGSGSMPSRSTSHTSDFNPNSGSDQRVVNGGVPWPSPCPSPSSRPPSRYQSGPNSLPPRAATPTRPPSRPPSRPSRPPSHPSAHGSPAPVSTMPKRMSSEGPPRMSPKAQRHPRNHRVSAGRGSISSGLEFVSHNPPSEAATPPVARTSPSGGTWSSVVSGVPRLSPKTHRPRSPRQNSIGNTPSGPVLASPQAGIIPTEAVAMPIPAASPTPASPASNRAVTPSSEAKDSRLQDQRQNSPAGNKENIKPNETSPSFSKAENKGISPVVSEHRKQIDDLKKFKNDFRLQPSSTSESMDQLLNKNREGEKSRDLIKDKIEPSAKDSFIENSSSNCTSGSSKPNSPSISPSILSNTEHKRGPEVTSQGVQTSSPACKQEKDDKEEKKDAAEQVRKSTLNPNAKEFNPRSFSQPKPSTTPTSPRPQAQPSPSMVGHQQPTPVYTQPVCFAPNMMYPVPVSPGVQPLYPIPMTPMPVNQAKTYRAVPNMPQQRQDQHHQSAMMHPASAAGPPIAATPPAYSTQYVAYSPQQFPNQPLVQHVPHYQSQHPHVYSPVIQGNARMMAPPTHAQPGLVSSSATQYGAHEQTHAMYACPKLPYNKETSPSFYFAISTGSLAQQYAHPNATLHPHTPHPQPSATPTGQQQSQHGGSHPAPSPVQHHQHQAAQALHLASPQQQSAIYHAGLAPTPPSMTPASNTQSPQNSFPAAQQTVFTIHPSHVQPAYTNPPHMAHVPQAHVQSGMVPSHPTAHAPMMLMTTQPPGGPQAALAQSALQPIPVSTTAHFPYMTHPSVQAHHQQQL

Structure (SMILES) | Potency
Cc1ccccc1OCC(=O)N(Cc1ccco1)c1c(N)n(Cc2ccccc2)c(=O)[nH]c1=O | inactive
CCCCc1c(-c2ccc(F)cc2)ncn1CCc1ccccc1OC | 31.6 µM (active)
C=CC[C@@H](CC(=O)N(CCO)Cc1ccccc1)C(=O)N[C@@H](COC(=O)[C@H](CC=C)CC(=O)OC(C)(C)C)Cc1c[nH]c2ccccc12 | 22.4 µM (active)
CCc1cc(S)n2c(nc3ccccc32)c1C#N | inactive
O=C(NCC1CCCCC1)C1(CC2CC(c3ccc(Cl)cc3)=NO2)CCNCC1 (stereo not drawn) | 39.8 µM (active)
CCn1c(SCC(=O)Nc2cccc(C)c2)nc2nc3c(cc2c1=O)COC(C)(C)C3 | inactive
CCOCCCn1c(=N)c(C(=O)NC2CCCC2)cc2c(=O)n3cc(C)ccc3nc21 | inactive
C=CCn1c(=N)c(C#N)cc2c(=O)n3ccccc3nc21 | inactive
COc1ccc(-c2ccc3[nH]c4c(c3c2)CCN2C[C@@H]([C@H](C)O)[C@@H](N(C)C(=O)Nc3cc(Cl)cc(Cl)c3)C[C@@H]42)cc1 | 35.5 µM (active)
NC(=NOC(=O)Cc1ccccc1[N+](=O)[O-])c1cccc(Br)c1 | inactive
Cc1nc2ccc(NS(=O)(=O)c3c(F)cc(F)cc3Br)cc2s1 | inactive
CCN(CC)CCNC(=O)c1[nH]c2ccccc2c1Sc1ccc(Cl)cc1 | 28.2 µM (active)
CN(C(=O)COC(=O)c1nc(Cl)c(Cl)c(Cl)c1Cl)C1CCS(=O)(=O)C1 (stereo not drawn) | 33.6 µM (active)
COc1ccc(-c2csc(NC(=O)c3c(C)noc3C)n2)cc1OC | inactive
CCS(=O)(=O)c1ncc(Cl)c(C(=O)Nc2ccccc2OC)n1 | 35.5 µM (active)
Cc1ccc2c(CN(C)Cc3ccccc3)cc(=O)oc2c1C | inactive
CCOC(=O)C1(C)C=C(Nc2ccc(NC(C)=O)cc2)C(=O)N1c1ccc(NC(C)=O)cc1 (stereo not drawn) | inactive
Cc1cccc(CN2CCN(C(=O)CCl)CC2)c1 | 35.5 µM (active)
COc1ccc(CCNC(=O)c2ccc(-c3cccc([N+](=O)[O-])c3)o2)cc1OC | inactive
C=CCC[C@H](Cc1ccc(F)cc1)C(=O)OC[C@H](Cc1c[nH]c2ccccc12)NC(=O)[C@@H](CC=C)CC(=O)NCCO | 28.2 µM (active)
COc1ccccc1Nc1c2ccccc2nc2ccccc12 | inactive
Cc1cc(Cl)n2c(nc3ccccc32)c1C#N | inactive
COc1ccc(/C=N/NC(=O)c2[nH]c3ccc(Cl)cc3c2-c2ccccc2)c(C(=O)O)c1OC | inactive
O=C(CSc1nnc2ccc(-c3ccccn3)nn12)Nc1cccc(F)c1 | inactive

Structure (SMILES) | Potency
Cc1ccccc1NC(=O)c1nc(S(C)(=O)=O)ncc1Cl | inactive
CCOC(=O)c1c(NC(=O)c2ccc(S(=O)(=O)N3CCC(C)CC3)cc2)sc2c1CCN(CC)C2 | inactive
CC[C@H](CO)Oc1cc(NCc2ccc(Cl)c(Cl)c2)c2ncn(C(C)C)c2c1 | 35.5 µM (active)
O=C(c1ccccc1Cl)N1N=C(c2cccs2)CC1c1cccc(O)c1 (stereo not drawn) | inactive
CN(C)c1ccc(-c2ccc3c(=O)c4ccccc4n(C)c3c2)cn1 | inactive
Cc1ccc(CNC(=O)c2ccc3c(O)c(O)c(-c4ccc(C)cc4)nc3c2)cc1 | inactive
O=C(O)c1ccc(Nc2nc(-c3ccccc3)c3ccccc3n2)cc1 | inactive
O=c1oc2c3c4c(cc2c(C(F)(F)F)c1CCN1CCOCC1)CCCN4CCC3 | inactive
COc1ccc(CCNC(=O)Cc2c(C)c3ccc(O)c(C)c3oc2=O)cc1OC | inactive
Cc1csc(N2CCN(c3cc4c(cc3Cl)nc(-c3ccncc3)n4CCCN3CCCC3)CC2)n1 | 35.5 µM (active)
CCOc1ccc(C(=O)/C=C/c2cn(CC(O)CN3CCc4ccccc43)c3ccccc23)cc1 (stereo not drawn) | inactive
COc1cccc2oc3cc(C#CC4(O)CCCCC4)ccc3c(=O)c12 | 22.4 µM (active)
O=C(N/N=C/c1sc(N2CCOCC2)nc1-c1ccccc1)c1ccc(O)cc1 | inactive
CCOc1ccc(CNc2nc3ccccc3n2C)cc1 | inactive
COC(=O)C1=C(C)N(Cc2ccccc2)C(NCc2cccc(C(F)(F)F)c2)=N[C@H]1c1cccc(F)c1 | 17.8 µM (active)
COc1cc2nc(N(CCCN(C)C)C(=O)c3ccc(C(=O)c4ccccc4)cc3)sc2cc1OC | 44.7 µM (active)
CCC(NC(C)C)C(O)c1ccc(O)c2[nH]c(=O)ccc12 (stereo not drawn) | inactive
COCc1c(C(=O)N2CCC(N3CCCCC3)CC2)cnn1-c1ncc(C)c(-c2cccs2)n1 | inactive
CCOc1ccc(-c2ccc(/C=C3/C(=N)N4C=CSC4=NC3=O)o2)c([N+](=O)[O-])c1 | 31.6 µM (active)
O=C(Oc1cccc2cccnc12)c1cccc(N2C(=O)C3C4CCC(C4)C3C2=O)c1 (stereo not drawn) | inactive
CCC(C)n1c(=N)c(C(=O)NC2CCCC2)cc2c(=O)n3ccccc3nc21 (stereo not drawn) | inactive
CCOc1ccc(C(=O)C2=C(O)C(=O)N(c3ncccn3)C2c2ccc(C)cc2)cc1 (stereo not drawn) | inactive
Cn1c(C(=O)NCCN2CCOCC2)cc2c(=O)n3ccccc3nc21 | inactive
COc1cc(C2CC(c3cccs3)=NN2C(=O)CCl)ccc1OC(F)F (stereo not drawn) | 39.8 µM (active)

Structure (SMILES) | Potency
O=C(CN1C(=O)NC2(CCCC2)C1=O)Nc1nc(-c2ccccc2)cs1 | inactive
Fc1cccc(CNCc2ccc3c(c2)OCO3)c1 | inactive
COc1ccc([C@H]2/C=C\CN(C(=O)CC(C)(C)C)[C@@H](C)C(=O)N2Cc2ccc(F)cc2)cc1 | 35.5 µM (active)
O=S(=O)(Nc1ccccc1N1CCOCC1)c1ccccc1C(F)(F)F | inactive
CC1CC(NC(=O)c2cc3c(=O)n4ccccc4nc3n2C)CC(C)(C)C1 (stereo not drawn) | inactive
CCCCC[C@H](C)N1C[C@H](COCc2ccccc2)Oc2cc(N3CC[C@H](N(C)C)C3)ccc2S1(=O)=O | 39.8 µM (active)
O=C(C[C@H]1C[C@H](C(=O)N2CCOCC2)[C@@]2(CCC3CCCC3)c3[nH]c4ccc(Cl)cc4c3CCN2C1=O)NCCCn1ccnc1 | 28.2 µM (active)
Cc1ccc(-n2c(N)c(C(=O)Nc3c(C)n(C)n(-c4ccccc4)c3=O)c3nc4ccccc4nc32)cc1 | 21.2 µM (active)
Cc1c(NS(=O)(=O)c2ccc(NCCN3CCOCC3)c([N+](=O)[O-])c2)c(=O)n(-c2ccccc2)n1C | inactive
CCN(CC)C(=O)CSc1nc(-c2ccccc2)ccc1C#N | inactive
NC(=O)c1nsc(C(=O)N(c2cccc(O)c2)C(C(=O)NC2CCCC2)c2ccc(Cl)cc2)c1N (stereo not drawn) | inactive
NC(=O)c1ccsc1NC(=O)COC(=O)CNC(=O)c1ccc(F)cc1 | inactive
CCCC(=O)Nc1nc2c(s1)COc1ccccc1-2 | inactive
CC(O)CNc1nc(NCc2ccccc2)c2cnn(C)c2n1 (stereo not drawn) | inactive
CCOc1ccc(NCc2cccn2-c2nnc(N3CCC(C(=O)NCCCN4CCCCC4CC)CC3)s2)cc1 (stereo not drawn) | 22.4 µM (active)
COc1ccc(-n2nc(C#N)c(Cl)cc2=O)cc1 | 39.8 µM (active)
CCOC(=O)N1CCN(c2nc(-c3ccccc3)c3ccccc3n2)CC1 | inactive
Cc1ccc(NC(=O)CN2C(=O)S/C(=C\c3ccc(-c4cccc(C(=O)O)c4C)o3)C2=O)cc1C | inactive
CCS(=O)(=O)N1CCN(Cc2c[nH]c3ccccc23)CC1 | inactive
CCOC(=O)C1=NN(C(=O)c2ccccc2)C(O)(c2ccc(C)cc2)C1 (stereo not drawn) | inactive
CC(=O)c1ccc(S(=O)(=O)NCCC(=O)N2CCN(c3ccccn3)CC2)cc1 | inactive
N#Cc1ccc(CN2CCN(C(=O)c3cc(Cl)c4c(c3)OCCO4)CC2)cc1 | inactive
O=C(/C=C/Sc1ccccc1)c1ccc(Cl)cc1 | 11.2 µM (active)
Cc1ccc(Nc2cc(C)c(O)c(C)c2)cc1 | inactive

Structure (SMILES) | Potency
CNC(=O)Nc1cc(C(F)(F)F)cc(C(F)(F)F)c1 | inactive
O=[N+]([O-])c1ccc(COc2ncnc3ccccc23)cc1 | inactive
O=C(CNCCC1=CCCCC1)Nc1ccc(N2CCCCCC2)cc1 | 25.1 µM (active)
OC1=C2C(=Nc3ccccc3SC2c2ccc(Cl)c(Cl)c2)c2ccccc21 (stereo not drawn) | 31.6 µM (active)
CC1(C(=O)Nc2cccc3ccccc23)CC1(Br)Br (stereo not drawn) | inactive
COc1ccc(C)cc1NC(=O)c1cc2c(=O)n3ccccc3nc2n1C | inactive
CC1=C(C(=O)c2ccccc2)C(c2ccc(O)cc2)NC(S)=N1 (stereo not drawn) | inactive
O=c1cc(N2CCCCC2)c(-c2ccccc2)nn1Cc1ccccc1 | inactive
Cc1ccc(C(=O)OCC(=O)NCCc2ccccc2)cc1C | inactive
O=c1oc2ccccc2n1CCn1c2ccccc2c2nc3ccccc3nc21 | 44.7 µM (active)
CC[n+]1c(C=C2C=CN(C)C=C2)ccc2cc(C)ccc21 | 10 µM (active)
Cc1nc(-c2ccc(S(=O)(=O)Nc3cccc(S(N)(=O)=O)c3)s2)cs1 | inactive
CCNc1ccc2c(Cl)cc(=O)oc2c1 | inactive
Cc1ccc(-n2nc(C)c(C(=O)NCCCN3CCN(c4ccc(F)cc4)CC3)c2-n2cccc2)cc1 | 25.1 µM (active)
Cc1ccc(OCCCCCCN2CCNCC2)cc1 | inactive
COc1ccccc1[C@H]1C(c2ccccc2)=NN(c2ccccc2)[C@@H]1CO | inactive
O=C(COc1ccc2ccc(=O)oc2c1)OCc1ccccc1 | inactive
Cc1cc(C)c(S(=O)(=O)NCc2ccc3c(c2)OCO3)c(C)c1 | inactive
Cc1cccc(-n2nc(C)c3c2N=C2CCCC(O)=C2C3c2ccccn2)c1 (stereo not drawn) | inactive
Cc1nc(SCc2ccccc2)nc2c1CCC2 | inactive
O=C(Oc1cc(=O)oc2c1c(=O)n1c3c(cccc23)CC1)c1ccccc1 | inactive
